Consider nine compounds from PubChem BioAssay (NCATS).

The target of assay [1] is Methanococcus maripaludis chaperonin (MmCpn) (UniProt Q6LX38). Description: High-Throughput Screening for Modulators of Cytosolic Chaperonin Activity: MmCpn Primary Screen (AID 488978).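 Also: 50 nM MmCpn enzyme hydrolysing 30 µM ATP at 37 °C; 0% is about no effect.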 In short, it runs like this: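 Measures ATPase turnover of the M. maripaludis chaperonin (50 nM final) against 30 uM ATP over 10 min at 37C, with compound added 5 min beforehand at room temperature. ADP is quantified by HTRF immunodetection.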

Assay [2] deals with Thyrotropin receptor (Homo sapiens) (UniProt P16473). Kind of assay: qHTS Assay for Antagonists of the Thyroid Stimulating Hormone Receptor (AID 488980). Also: series mostly up to about 58 µM; 0% is about no effect. In outline:
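Cells expressing human TSHR (HEK293) are dispensed in HBSS/HEPES containing 70 uM RO 20-1724, compound is added, then TSH at EC80 (4 nM final). Antibody in lysis buffer follows, 30 minutes at room temperature before HTRF detection.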

Assay [3] has as its target D(1A) dopamine receptor (Homo sapiens) (UniProt P21728). Kind of assay: HTS Assay for Allosteric Agonists of the Human D1 Dopamine Receptor: Primary Screen for Potentiators (AID 488982). Also: 0% is about no effect. In short, it runs like this: (§1)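 Tetracycline-induced HEK293 Trex D1 cells with forced coupling to calcium, loaded with no-wash calcium dye; kinetic fluorescence read 180 s after compound addition for agonism, then a further 180 s after an EC20 dopamine challenge for potentiation.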

Assay [4] concerns the target ATPase family AAA domain-containing protein 5 (Homo sapiens) (UniProt Q96QE3). Description: Validation screen for small molecules that inhibit ELG1-dependent DNA repair in human embryonic kidney (HEK293T) cells expressing luciferase-tagged ELG1 (AID 493107).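 Also: cells co-treated with the DNA-damaging agent 5-fluorouridine alongside compound; series mostly up to about 46 µM; % is scaled to controls: 0 for no effect and ±100 for the full control effect; inhibitors lower the ELG1-luciferase luminescence signal; nearly all actives have a fitted effect of over 70% in size.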 In outline:
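Quantitative HTS in HEK293T cells carrying luciferase-tagged ELG1, stimulated with 5-fluorouridine alongside compound for 16 hr. Loss of luciferase signal marks inhibition of ELG1 response.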

The target in assay [5] is Thyrotropin-releasing hormone receptor (Homo sapiens) (UniProt P34981). Description: qHTS for Small Molecule Agonists and Allosteric Enhancers of Human TRH Receptor: Validation Screen for Agonists (AID 493127;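 active = calcium activation more than 3 SD above the typical response in the agonist read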;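 also: intracellular calcium rise by fluo-8 fluorescence before TRH EC20 addition; 0% is about no effect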). The settings on record: TRH receptor agonist cell assay; at 2 µM; stronger effect = higher value. In short, it runs like this: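 Gq-coupled calcium mobilization in TRHR cells after compound addition, monitored kinetically with fluo-8 dye on an FDSS reader.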
Chain of Thyrotropin-releasing hormone receptor (Homo sapiens) (P34981 whole entry, looked up): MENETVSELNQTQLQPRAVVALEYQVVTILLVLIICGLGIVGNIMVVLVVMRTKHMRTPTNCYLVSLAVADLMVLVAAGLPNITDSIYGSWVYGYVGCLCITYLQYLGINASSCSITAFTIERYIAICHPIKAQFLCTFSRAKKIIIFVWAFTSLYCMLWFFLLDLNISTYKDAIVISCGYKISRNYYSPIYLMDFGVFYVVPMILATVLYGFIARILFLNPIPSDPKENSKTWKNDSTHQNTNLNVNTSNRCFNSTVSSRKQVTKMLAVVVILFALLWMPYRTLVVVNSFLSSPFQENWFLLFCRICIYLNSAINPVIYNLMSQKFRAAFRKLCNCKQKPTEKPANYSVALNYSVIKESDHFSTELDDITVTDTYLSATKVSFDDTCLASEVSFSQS

Assay [6] can be described thus: qHTS for Inhibitors of Cell Surface uPA Generation: Validation Assay (AID 493164).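 Also: RAW 264.7 macrophage cells exposed to compound for 18 h; 0% is about no effect.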 In short, it runs like this:
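RAW 264.7, 4000 cells/well, o/n plating; cpd 7-pt 1:5 dilution 2.45 nM–38.3 uM final; 18 h, 37 C/5% CO2; ATP-Lite, 5 s luminescence exposure.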
In general terms: Quantitative high-throughput screening tests each substance at several concentrations.

Assay [7] concerns the target Galactokinase (Homo sapiens) (UniProt P51570). Description: qHTS Validation Assay for Inhibitors of Human Galactokinase (GALK) (AID 493189). Also: 0% is about no effect. In outline:
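Compounds were pin-transferred into ATP buffer, then GALK-galactose mix was added (final 5 nM enzyme, 100 uM galactose, 35 uM ATP). After 1 h at room temperature, remaining ATP was measured luminescently.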

A short description of assay [8]: Validation screen for small molecules that induce DNA re-replication in SW480 colon adenocarcinoma cells (AID 504364). Also: potency is read from the fitted curve at half-maximal effect. In outline: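 Cells are treated 48 hr with test compound, stained 40 min with Hoechst at 37 C, and scanned for nuclear fluorescence; compounds inducing re-replication increase nuclei with elevated intensity.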
The target in assay [9] is Peptidyl-prolyl cis-trans isomerase NIMA-interacting 1 (Homo sapiens) (UniProt Q13526). Kind of assay: qHTS Validation Assay to Find Inhibitors of Pin1 (AID 504536; active = well fitted inhibition curve with a large enough effect in the polarisation, with a control signal flat, not every such curve was filed as active; the % refers to the polarisation;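 also: 0% = full Pin1 enzyme wells and -100% = no-enzyme wells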). In outline:
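Fluorescence polarization competition: compounds (titration) displace HiFluor-488-labeled Pin1-1b peptide from Pin1 (0.3 uM final) in pH 7.5 HEPES buffer with DTT, 10 min at room temperature; %Activity normalized to no-enzyme wells, curves fitted.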

For assay [10], the target named is phosphoglycerate mutase (Leishmania major) (UniProt Q4Q090). Description: qHTS Validation Assay to Find Inhibitors of Phosphoglycerate Mutase (AID 504548).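 Also: end-point luminescence from Kinase-GloPlus after the PGAM reaction; series mostly up to about 58 µM; % is scaled to controls: 0 for no effect and ±100 for the full control effect.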 In short, it runs like this: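 L. major PGAM (1.25nM final) was added to substrate buffer and pinned compound, incubated 45 minutes at room temperature, then Kinase-GloPlus added; luminescence read after 10 minutes. Buffer: 100 mM TEA pH 7.6, 5 mM MgCl2, 0.01% Tween-20.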

The target in assay [11] is Ubiquitin carboxyl-terminal hydrolase 1 (Homo sapiens) (UniProt O94782). Kind of assay: Inhibitors of USP1/UAF1: Pilot qHTS (AID 504865).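 Also: rhodamine fluorescence freed from ubiquitin-rhodamine substrate followed over time; top concentration of the series differs between compounds; % is scaled to controls: 0 for no effect and ±100 for the full control effect; nearly all actives have a fitted effect of over 35% in size.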 In outline:
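Kinetic fluorescence assay: 1nM USP1/UAF1, 15 min compound preincubation, then 150nM Ub-Rho; 480/540 nm.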

Assay [12] has as its target Transient receptor potential cation channel subfamily V member 1 (Homo sapiens) (UniProt Q8NER1). Kind of assay: HTS Assay for Compounds that Act as Enhancers of the Vanilloid Receptor 1 (AID 488979). Also: 0% is about no effect. In outline:
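TRPV1 cells loaded with Fluo-8 calcium dye; compound added and Ca2+ signal (ex 480/em 520 nm) followed 3 min, then capsaicin at EC20 added and read 2 more min to detect enhancement.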

For assay [13], the target named is D(1A) dopamine receptor (Homo sapiens) (UniProt P21728). Description: HTS Assay for Allosteric Agonists of the Human D1 Dopamine Receptor: Primary Screen for Agonists (AID 488981). Also: 0% is about no effect. In outline:
as §1

The target is the same in assay [14]. Description: HTS Assay for Allosteric Agonists of the Human D1 Dopamine Receptor: Primary Screen for Antagonists (AID 488983).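 Also: calcium flux response to an EC80 dopamine challenge measured with no-wash dye; nearly all actives have a fitted effect of over 65% in size.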 Also: potency is read from the fitted curve at half-maximal effect. In outline:
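Screening of inducible HEK293 T-REx D1 cells: compound first, EC80 dopamine 180 s later, each phase read kinetically for calcium over 180 s.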

Assay [15] concerns the target ATP-dependent 6-phosphofructokinase (Trypanosoma brucei brucei) (UniProt O15648). Kind of assay: qHTS Assay to Find Inhibitors of T. brucei phosphofructokinase: hit validation (AID 492961).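 Also: luminescence reports ADP formed as PFK phosphorylates fructose-6-phosphate with ATP; series mostly up to about 51 µM; % is scaled to controls: 0 for no effect and ±100 for the full control effect.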 In outline:
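Compounds titrated; %activity normalized to 0x and 1x enzyme controls, curve-fitted. Readout: ADP-Glo luminescence after 45 min room-temperature reaction of 1.25 nM PFK, 0.1 mM ATP, 0.5 mM F6P, pH 8.0.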

A short description of assay [16]: Nrf2 qHTS screen for inhibitors: Validation (AID 493153; active = well fitted inhibition curve with a large enough effect in the main read-out, with a control signal flat, not every such curve was filed as active; also: potency is read from the fitted curve at half-maximal effect). The settings on record: Potency: luciferase luminescence; viability change: measured here: cytotoxicity max response. In outline: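 Dose-response validation uses reporter A549 cells with firefly luciferase under an antioxidant response element. Compounds stay on cells 18-24 h at 37°C, and luminescence indicates Nrf2-driven transcription.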

Assay [17] can be described thus: qHTS for Inhibitors of ATXN expression: Validation of Cytotoxic Assay (AID 588349).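 Also: cells exposed to compound for 72 hr; % is scaled to controls: 0 for no effect and ±100 for the full control effect.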 In short, it runs like this: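 HEK293, compound dose series, 72 hr / 37 degrees C; viability via CellTiter Glo (intracellular ATP).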
Assay [18] is described as follows: Validation screen for small molecules that induce genotoxicity in human embryonic kidney (HEK293T) cells expressing luciferase-tagged ELG1 (AID 493106). Also: 0% is about no effect. In outline: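 Reporter-gene quantitative HTS in HEK293T cells carrying luciferase-tagged ELG1, whose level climbs under genotoxic stress. Compound exposure lasts 16 hr at 37 °C before luciferase detection.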
Assay [19] addresses Phosphoglycerate kinase, glycosomal (Trypanosoma brucei brucei) (UniProt P07378). Kind of assay: qHTS Validation Assay to Find Inhibitors of Phosphoglycerate Kinase (AID 504547).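 Also: control wells lack PGK and mark full inhibition.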 In short, it runs like this:
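PGK activity was coupled to GAPDH (100nM final), which generates the unstable substrate 1,3-bisphosphoglycerate in-well. Reactions ran 60 minutes at room temperature in 100mM TEA pH 7.6, 5mM MgCl2, 0.01% Tween-20, then Kinase-Glo Plus luminescence was read.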

Inconclusive results are not listed. Activity calls are given as the source filed them. Unless noted, calls follow the shape of the dose curve; as a rule, active = well fitted curve in the direction sought with a large enough effect; inconclusive = small, poorly fitted or top-dose-only effect, or another doubt; inactive = no such curve, though single readings can be large; an effect the other way counts as inactive or inconclusive.

Chain of Transient receptor potential cation channel subfamily V member 1 (Homo sapiens) (Q8NER1 whole entry, looked up): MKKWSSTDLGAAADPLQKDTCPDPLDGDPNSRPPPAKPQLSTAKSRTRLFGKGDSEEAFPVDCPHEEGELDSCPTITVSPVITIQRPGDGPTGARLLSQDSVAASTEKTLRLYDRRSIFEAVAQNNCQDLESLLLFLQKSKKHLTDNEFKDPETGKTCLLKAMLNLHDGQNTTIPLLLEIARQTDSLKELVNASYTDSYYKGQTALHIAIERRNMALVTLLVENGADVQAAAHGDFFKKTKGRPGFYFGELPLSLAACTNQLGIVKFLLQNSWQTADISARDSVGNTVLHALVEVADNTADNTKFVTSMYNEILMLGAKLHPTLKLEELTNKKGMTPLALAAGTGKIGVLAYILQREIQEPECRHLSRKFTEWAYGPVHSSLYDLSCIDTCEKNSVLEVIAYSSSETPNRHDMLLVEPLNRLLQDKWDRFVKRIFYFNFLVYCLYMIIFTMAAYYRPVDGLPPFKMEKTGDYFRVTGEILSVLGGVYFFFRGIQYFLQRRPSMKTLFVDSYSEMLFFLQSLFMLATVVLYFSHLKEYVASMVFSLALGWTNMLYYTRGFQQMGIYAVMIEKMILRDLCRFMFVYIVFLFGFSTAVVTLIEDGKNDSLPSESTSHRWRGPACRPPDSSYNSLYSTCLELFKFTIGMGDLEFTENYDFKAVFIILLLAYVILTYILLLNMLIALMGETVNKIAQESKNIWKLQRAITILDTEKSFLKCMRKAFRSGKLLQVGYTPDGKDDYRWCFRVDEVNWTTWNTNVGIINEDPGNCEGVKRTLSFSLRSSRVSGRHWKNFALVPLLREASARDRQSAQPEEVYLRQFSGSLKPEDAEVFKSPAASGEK
Chain of Galactokinase (Homo sapiens) (P51570 whole entry, looked up): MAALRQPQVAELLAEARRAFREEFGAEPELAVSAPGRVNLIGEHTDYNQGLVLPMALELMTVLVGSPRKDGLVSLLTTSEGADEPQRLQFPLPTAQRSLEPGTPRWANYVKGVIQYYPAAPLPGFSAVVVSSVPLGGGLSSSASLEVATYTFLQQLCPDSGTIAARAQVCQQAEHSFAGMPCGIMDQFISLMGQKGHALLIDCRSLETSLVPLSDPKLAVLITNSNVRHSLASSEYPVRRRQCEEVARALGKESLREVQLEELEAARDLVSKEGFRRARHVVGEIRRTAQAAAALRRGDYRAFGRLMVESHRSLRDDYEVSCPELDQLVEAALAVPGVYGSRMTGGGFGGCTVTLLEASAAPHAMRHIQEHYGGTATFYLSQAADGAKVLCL
Chain of Thyrotropin receptor (Homo sapiens) (P16473 whole entry, looked up): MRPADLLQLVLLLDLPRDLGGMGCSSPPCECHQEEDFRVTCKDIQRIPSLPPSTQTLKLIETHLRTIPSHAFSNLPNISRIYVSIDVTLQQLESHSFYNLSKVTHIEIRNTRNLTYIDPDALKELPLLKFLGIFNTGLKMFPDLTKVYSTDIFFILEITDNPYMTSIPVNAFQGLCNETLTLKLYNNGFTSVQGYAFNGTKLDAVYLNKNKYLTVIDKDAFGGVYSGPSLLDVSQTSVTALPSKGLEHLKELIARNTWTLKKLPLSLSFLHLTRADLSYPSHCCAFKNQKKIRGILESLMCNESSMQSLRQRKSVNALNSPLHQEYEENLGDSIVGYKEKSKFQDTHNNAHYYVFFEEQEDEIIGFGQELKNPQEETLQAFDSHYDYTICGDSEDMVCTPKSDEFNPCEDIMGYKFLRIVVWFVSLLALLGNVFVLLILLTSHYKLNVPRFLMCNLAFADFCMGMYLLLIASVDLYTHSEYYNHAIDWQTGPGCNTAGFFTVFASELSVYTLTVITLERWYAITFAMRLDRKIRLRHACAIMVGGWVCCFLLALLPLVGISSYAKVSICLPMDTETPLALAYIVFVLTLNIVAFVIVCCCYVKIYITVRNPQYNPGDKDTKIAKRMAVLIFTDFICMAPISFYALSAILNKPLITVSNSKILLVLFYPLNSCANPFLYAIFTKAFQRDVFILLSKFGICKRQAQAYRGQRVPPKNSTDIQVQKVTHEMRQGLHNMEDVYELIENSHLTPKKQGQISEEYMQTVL
Chain of ATP-dependent 6-phosphofructokinase (Trypanosoma brucei brucei) (O15648 whole entry, looked up): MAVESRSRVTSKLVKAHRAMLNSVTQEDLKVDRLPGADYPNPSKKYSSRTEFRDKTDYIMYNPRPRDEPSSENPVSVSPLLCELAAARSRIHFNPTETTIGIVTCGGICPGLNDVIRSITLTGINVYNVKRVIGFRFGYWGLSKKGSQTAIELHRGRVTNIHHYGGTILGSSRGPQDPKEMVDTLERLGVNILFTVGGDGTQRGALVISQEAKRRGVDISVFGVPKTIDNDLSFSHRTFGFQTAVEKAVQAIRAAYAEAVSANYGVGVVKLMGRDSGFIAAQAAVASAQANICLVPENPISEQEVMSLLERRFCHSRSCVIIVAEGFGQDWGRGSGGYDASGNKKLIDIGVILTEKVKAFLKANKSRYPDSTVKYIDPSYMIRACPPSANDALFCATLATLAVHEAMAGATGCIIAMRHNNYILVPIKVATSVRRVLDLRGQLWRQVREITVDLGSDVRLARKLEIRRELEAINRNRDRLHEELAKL
Chain of Ubiquitin carboxyl-terminal hydrolase 1 (Homo sapiens) (O94782 whole entry, looked up): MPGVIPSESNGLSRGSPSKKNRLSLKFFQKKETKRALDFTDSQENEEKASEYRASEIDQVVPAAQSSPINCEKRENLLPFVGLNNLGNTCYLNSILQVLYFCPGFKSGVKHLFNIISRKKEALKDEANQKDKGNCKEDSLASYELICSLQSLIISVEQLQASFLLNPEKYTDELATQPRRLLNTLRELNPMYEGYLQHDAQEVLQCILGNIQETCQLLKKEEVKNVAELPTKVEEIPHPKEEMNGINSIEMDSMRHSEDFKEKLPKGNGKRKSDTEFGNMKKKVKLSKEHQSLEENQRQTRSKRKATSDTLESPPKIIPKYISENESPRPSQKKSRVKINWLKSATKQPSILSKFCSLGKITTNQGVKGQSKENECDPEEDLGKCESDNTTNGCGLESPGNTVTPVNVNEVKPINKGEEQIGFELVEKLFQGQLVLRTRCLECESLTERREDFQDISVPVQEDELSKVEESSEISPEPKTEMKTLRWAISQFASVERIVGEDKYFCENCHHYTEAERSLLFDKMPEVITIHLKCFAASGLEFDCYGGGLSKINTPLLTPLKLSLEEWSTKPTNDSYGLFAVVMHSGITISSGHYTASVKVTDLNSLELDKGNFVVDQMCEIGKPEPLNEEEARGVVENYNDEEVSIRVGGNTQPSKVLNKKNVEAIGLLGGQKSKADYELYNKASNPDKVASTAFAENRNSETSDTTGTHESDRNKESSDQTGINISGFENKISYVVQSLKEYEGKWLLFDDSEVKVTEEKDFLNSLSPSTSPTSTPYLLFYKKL
Chain of Peptidyl-prolyl cis-trans isomerase NIMA-interacting 1 (Homo sapiens) (Q13526 whole entry, looked up): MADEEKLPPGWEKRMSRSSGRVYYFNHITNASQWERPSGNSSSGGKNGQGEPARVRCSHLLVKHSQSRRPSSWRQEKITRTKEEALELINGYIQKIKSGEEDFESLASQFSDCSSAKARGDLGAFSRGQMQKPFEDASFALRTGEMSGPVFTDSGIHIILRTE
Chain of D(1A) dopamine receptor (Homo sapiens) (P21728 whole entry, looked up): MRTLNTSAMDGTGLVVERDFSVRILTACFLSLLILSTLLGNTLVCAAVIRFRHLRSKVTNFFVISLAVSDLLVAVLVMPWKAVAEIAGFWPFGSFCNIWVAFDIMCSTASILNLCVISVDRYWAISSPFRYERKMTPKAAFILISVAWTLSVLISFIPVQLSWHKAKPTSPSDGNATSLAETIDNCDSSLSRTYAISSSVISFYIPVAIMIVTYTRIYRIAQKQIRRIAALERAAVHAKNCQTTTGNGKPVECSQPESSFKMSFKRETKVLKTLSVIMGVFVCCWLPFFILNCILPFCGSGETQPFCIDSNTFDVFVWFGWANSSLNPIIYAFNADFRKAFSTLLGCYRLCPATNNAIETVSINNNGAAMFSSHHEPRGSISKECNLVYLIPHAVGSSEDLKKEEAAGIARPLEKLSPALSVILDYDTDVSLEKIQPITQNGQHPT
Chain of Phosphoglycerate kinase, glycosomal (Trypanosoma brucei brucei) (P07378 whole entry, looked up): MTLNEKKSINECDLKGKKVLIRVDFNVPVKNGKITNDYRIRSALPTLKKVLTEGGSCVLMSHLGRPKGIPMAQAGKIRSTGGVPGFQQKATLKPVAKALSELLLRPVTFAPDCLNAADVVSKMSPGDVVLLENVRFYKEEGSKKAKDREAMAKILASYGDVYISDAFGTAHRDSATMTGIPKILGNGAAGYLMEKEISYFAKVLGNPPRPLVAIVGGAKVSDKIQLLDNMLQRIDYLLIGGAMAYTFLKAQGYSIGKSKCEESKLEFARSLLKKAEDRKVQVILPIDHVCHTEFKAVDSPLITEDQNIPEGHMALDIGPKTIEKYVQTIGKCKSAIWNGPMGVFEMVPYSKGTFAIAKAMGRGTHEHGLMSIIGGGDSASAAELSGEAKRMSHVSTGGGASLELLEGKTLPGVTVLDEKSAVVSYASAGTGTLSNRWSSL

With `Clc1ccc2c(c1)C(N1CCNCC1)=Nc1ccccc1O2`, the outcome in assay [1], in assay [2], in [6] and in [10] was inactive. For the same compound, the Potency entry in [3], in [4], in assay [7], in [8], in assay [9] and in [11] was “inactive” in each case. The activation in [5] was 4.19% (inactive).
Regarding `CN(Cc1cnc2nc(N)nc(N)c2n1)c1ccc(C(=O)N[C@@H](CCC(=O)O)C(=O)O)cc1`, the result in [12], in assay [2], in [6] and in assay [17] was inactive. Besides, the Potency entry in assay [13], in [3], in assay [14], in [15], in assay [4] and in [7] was “inactive” each time. The Potency result in assay [8] and in assay [11] was “inactive” throughout. For the same compound, the Potency in [16] is 580 nM (active). For the same compound, in assay [16], the viability change was -0.856%.
In the case of `CCOC(=O)Nc1ccc(NCc2ccc(F)cc2)nc1N`, the result in assay [12], in [2], in assay [6], in assay [10] and in assay [17] was inactive. Also, the Potency entry in assay [13], in assay [3], in [14], in assay [15], in assay [18] and in assay [4] was “inactive” throughout. Also, in [8], the Potency entry was “inactive”.
Regarding `COC(=O)Nc1nc2ccc(C(=O)c3cccs3)cc2[nH]1`, the result in [12], in assay [2], in assay [6] and in assay [10] was inactive. Also, the Potency result in [13], in assay [3], in assay [14], in [4], in [16] and in assay [7] was “inactive” each time. In addition, the Potency result in assay [9], in [19] and in assay [11] was “inactive” each time. Moreover, in assay [16], the viability change was -18.1%. Besides, in [8], the Potency was 116 nM (active).
In the case of `COc1ccccc1OCC(O)CN1CCN(CC(=O)Nc2c(C)cccc2C)CC1` (stereo unspecified), the outcome in assay [12], in [2], in assay [6], in assay [10] and in assay [17] was inactive. For the same compound, the Potency entry in assay [13], in assay [3], in assay [14], in [18], in assay [4] and in [16] was “inactive” throughout. The Potency entry in assay [7], in assay [8], in assay [9] and in assay [11] was “inactive” in each case. In assay [5], the activation was 0.375% (inactive). The viability change in assay [16] is -3.01%.
Take `OCCN1CCN(CCCN2c3ccccc3Sc3ccc(C(F)(F)F)cc32)CC1`: the call in assay [1], in assay [2], in [6] and in assay [10] was inactive. Besides, the Potency entry in assay [4], in [16], in [7], in assay [8], in [9] and in [19] was “inactive” each time. In addition, the activation in assay [5] is 1.88% (inactive). The viability change in assay [16] came to 1.55%.
With `CN(C)CCC=C1c2ccccc2C=Cc2ccccc21`, the compound was called inactive in assay [1], in [2], in assay [6] and in [17]. The Potency entry in [13], in [3], in [15], in assay [4], in [16] and in assay [7] was “inactive” in each case. Further, the Potency result in [8], in assay [9], in assay [19] and in assay [11] was “inactive” each time. Further, the Potency in assay [14] is 1 µM (active). The activation in assay [5] was 1.69% (inactive). The viability change in assay [16] worked out at 1.79%.
Take `Clc1ccccc1C(c1ccccc1)(c1ccccc1)n1ccnc1`: the result in assay [12], in assay [2], in [6] and in assay [10] was inactive. In addition, the Potency entry in assay [3], in assay [14], in [15], in assay [4], in [7] and in [8] was “inactive” each time. The Potency result in [9] and in [19] was “inactive” in each case. Moreover, the activation in [5] was -13.1% (inactive).
Take `CN(C)C(=O)C(CCN1CCC(O)(c2ccc(Cl)cc2)CC1)(c1ccccc1)c1ccccc1`: the compound was called inactive in [1] and in assay [6]. Also, the Potency entry in [3], in [14], in assay [4], in assay [7], in assay [9] and in assay [19] was “inactive” in each case. The Potency entry in assay [11] was “inactive”. Further, in assay [5], the activation is 17% (inactive).
